Data: PubChem BioAssay AID493170 (National Center for Advancing Translational Sciences (NCATS), 2011)
Inconclusive results are not listed. Values without a mark were called inactive. Activity calls are given as the source filed them. The call rests on the fitted dose curve; in most records, active means well fitted inhibition curve with a large enough effect; inconclusive means small, poorly fitted or top-dose-only effect, or effect the other way; inactive means flat fitted curve, though single readings scatter.

Biological target: Ubiquitin carboxyl-terminal hydrolase 2 (Homo sapiens) (UniProt O75604)
Assay: Ub-rhodamine 110 based assay for inhibitors Ubiquitin-specific Protease USP2a; further: nearly all actives have a fitted effect of over 50% in size
Settings: USP2a Ub-rhodamine110 cleavage, fluorescence; series mostly up to 38.3 µM; activity change, negative = inhibition: at the top concentration
How it was run: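 Kinetic fluorescence (485/531 nm) read each minute over 7 min after adding Ub-Rhod110 (150 nM final) to USP2a (5 nM final). The enzyme had 30 min RT exposure to compounds beforehand in Tris pH 8.0 buffer with CaCl2, CHAPS and beta-ME.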
On the % scale 0 is the no-effect control and ±100 the full control effect; potency means the concentration at half of the fitted maximal effect.

Sequence of Ubiquitin carboxyl-terminal hydrolase 2 (Homo sapiens) (O75604 whole entry, looked up): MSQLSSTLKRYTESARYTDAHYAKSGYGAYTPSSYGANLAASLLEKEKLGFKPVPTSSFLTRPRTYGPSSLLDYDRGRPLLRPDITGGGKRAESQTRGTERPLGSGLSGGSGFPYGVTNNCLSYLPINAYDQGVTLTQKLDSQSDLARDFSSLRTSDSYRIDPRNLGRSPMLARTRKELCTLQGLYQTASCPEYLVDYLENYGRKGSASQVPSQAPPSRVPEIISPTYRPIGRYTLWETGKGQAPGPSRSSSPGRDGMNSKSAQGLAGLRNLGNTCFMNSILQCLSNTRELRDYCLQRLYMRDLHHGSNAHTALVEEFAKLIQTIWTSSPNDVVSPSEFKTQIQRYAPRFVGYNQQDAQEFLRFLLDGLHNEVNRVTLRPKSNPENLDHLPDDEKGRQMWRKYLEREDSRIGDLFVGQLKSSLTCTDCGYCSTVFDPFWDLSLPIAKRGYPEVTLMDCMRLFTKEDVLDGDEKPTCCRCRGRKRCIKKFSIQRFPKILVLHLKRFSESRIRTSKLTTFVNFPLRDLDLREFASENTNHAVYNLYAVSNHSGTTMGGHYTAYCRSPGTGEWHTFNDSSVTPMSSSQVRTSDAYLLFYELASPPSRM

Row | SMILES | activity change, negative = inhibition [%] | Potency
1 | c1ccc(-c2nc3nc4ccccc4nc3n2Cc2ccco2)cc1 | -15.9 | 
2 | CC(C)OCCCNC(=O)CN1C(=O)CC(C)(C)S(=O)(=O)c2ccccc21 | -9.85 | 
3 | CCC1=[N+](CC(=O)c2ccc(Br)cc2)CCn2c(C)ccc21 | -20.7 | 
4 | CC(C)(C)C(=O)Nc1c2c(nc3c1CCC3)CCCC2 | -12.7 | 
5 | Cc1ccc(SCC(=O)NCC(C)C)cc1 | -0.9 | 
6 | O=C(COc1ccccc1)NCc1nnc(SCC(=O)Nc2nccs2)n1-c1ccccc1 | 6.68 | 
7 | CC(=O)O[C@H]1[C@H](O)[C@H](Oc2c(O)c(C)c3c4c2[C@@H](C)CC[C@@H]4[C@@H](C)C[C@H]3C=C(C)C)O[C@@H](C)[C@H]1O | -1.57 | 
8 | O=C(/C=C/c1ccc(O)c(O)c1)c1ccc(S(=O)(=O)N2CCCCCC2)cc1 |  | 3.98 µM (active)
9 | Cc1ccc(C2(C)NC(=O)N(CC(=O)c3ccc(Cl)s3)C2=O)cc1 (stereo not given) |  | 11.2 µM (active)
10 | CCCC(c1nnnn1Cc1ccc(OC)cc1)N1CCC(C(N)=O)CC1 (stereo not given) | -9.57 | 
11 | COc1ccc(S(=O)(=O)NCCSCc2ccco2)cc1OC |  | 10 µM (active)
12 | Cc1ccc(C(=O)NCCNS(=O)(=O)c2ccccc2)cc1 | -7.92 | 
13 | C=CCNCCOCCOc1ccccc1-c1ccccc1 | -6.42 | 
14 | O=C(O)/C=C/c1ccc(S(=O)(=O)Nc2ccccc2C(=O)Nc2ccc(F)cc2)cc1 | -20.3 | 
15 | COc1ccc(NC(=O)C2CC(=O)OC2c2ccccc2)cc1 (stereo not given) | -14.6 | 
16 | N#Cc1c(NC(=O)CSc2ncnc3sccc23)oc(-c2ccco2)c1-c1ccco1 |  | 3.98 µM (active)
17 | Cc1nc2ccccc2c2oc(C(=O)NCCN3CCN(C)CC3)cc12 | -12.3 | 
18 | COc1ccc(/C=C\C(=O)O[C@@H]2C(O)C(O[C@@H]3OC(C)[C@H](O[C@@H]4OCC(O[C@H]5O[C@H](CO)[C@@H](O)C(O)C5O)C(O)C4O)C(O)C3O)[C@H](OC(=O)[C@]34CCC(C)(C)C[C@@H]3C3=CCC5[C@@]6(C)CC(O)C(O[C@@H]7OC(CO)C(O)[C@H](O)[C@H]7O)[C@@](C)(C(=O)O)C6CC[C@@]5(C)[C@]3(CO)CC4)O[C@H]2C)cc1 (stereo not given in full) | -12.9 | 
19 | O=C(CCSCc1ccc(Cl)cc1)NCCc1ccccc1 | -6.25 | 
20 | COc1cc(C(O)P(=O)(OC(C)C)c2ccc(N(C)C)cc2)cc(OC)c1OC (stereo not given) | -2.03 | 

Row | SMILES | activity change, negative = inhibition [%] | Potency
21 | COC(=O)c1ccc(NC(=O)CSC2=Nc3ccccc3C3CC=NN23)cc1 (stereo not given) | -25 | 
22 | Cc1cc(C)n2cc(CSc3nnnn3-c3ccccc3C)nc2n1 | -16.8 | 
23 | O=C(c1ccccc1)N1CCN(C2C3CC4CC(C3)CC2C4)CC1 (stereo not given) | -3.77 | 
24 | O=C(O)c1cccc2c1C(=O)c1ccc(-c3ccc(F)cc3OCc3ccccc3)cc1S2(=O)=O |  | 11.2 µM (active)
25 | Cc1cc(N2CCC(C(=O)NC3CC3)CC2)nc(-c2ccccc2)n1 | -8.29 | 
26 | O=C(NN1C(=O)/C(=C/C=C/c2ccco2)SC1=S)c1ccncc1 |  | 10 µM (active)
27 | CCOc1ccc(NC(=O)c2cccc(-n3cnnn3)c2)cc1 | 1.58 | 
28 | COc1cccc(-n2c(SCc3cc(=O)oc4cc(O)c(O)cc34)nc3ccccc3c2=O)c1 |  | 1.58 µM (active)
29 | N#Cc1cc(Sc2ccccn2)c(Sc2ccccn2)cc1C#N | -10.2 | 
30 | C=C(C)COc1ccc(-c2[nH]ncc2Oc2ccccc2OCC)c(O)c1 | -15 | 
31 | O=C(NCC(c1cccnc1)N1CCN(c2ccc(F)cc2)CC1)OCc1ccccc1 (stereo not given) | -5.52 | 
32 | CCOC(=O)CN1C(=O)S/C(=C/c2ccc(O)c([N+](=O)[O-])c2)C1=O | -15 | 
33 | CCCCCCCCCCOC(=O)Cn1c(COc2cccc(C)c2)[n+](C)c2ccccc21 | -8.36 | 
34 | COc1cccc(/C=N/n2c(SC)nnc2-c2ccccc2)c1O | -15.9 | 
35 | Cc1ccc(Nc2nc(N)nc(CN3CCN(C(=O)c4ccco4)CC3)n2)cc1Cl | -14.7 | 
36 | O=C(CN1CCC(O)CC1)N1c2ccccc2C=Cc2ccccc21 | -2.98 | 
37 | Cc1cc(C(=O)CSc2nnc(Nc3ccccc3F)s2)c(C)n1CC1CCCO1 (stereo not given) | -19.4 | 
38 | CC1=NN(c2ccc(C)cc2)C(=O)/C1=C/c1ccc(-c2cc([N+](=O)[O-])ccc2O)o1 |  | 10 µM (active)
39 | COc1ccc(CC(=O)c2ccccc2C(=O)O)cc1 | -1.46 | 
40 | Cn1c(C(=O)NCCN2CCOCC2)cc2c(=O)n(C)c3ccccc3c21 | -0.21 | 
